This is part of a sample that, as a whole, favours compounds with a hit. Of some 83,000 tested, about 20% had one in any assay.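 Plates (96-well) were seeded with cells, treated with compound at one concentration, and incubated for 48 hours before percent growth was determined.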 Unmarked numbers belong to inactive results. Activity calls are given as the source filed them. Rule for the calls: active = growth percent below 10; inactive = the rest.
Experiments:
Assay in all cases: NCI-60 one-dose screen, 48 h (100 = growth as untreated, 0 = no growth, -100 = all killed)
Details in all cases: 10 µM unless noted
BT-549 breast = test system: BT-549 breast
MDA-MB-435 melanoma = test system: MDA-MB-435 melanoma
SW-620 colon = test system: SW-620 colon
MCF7 breast = test system: MCF7 breast
HCT-116 colon = test system: HCT-116 colon
HCC-2998 colon = test system: HCC-2998 colon
KM12 colon = test system: KM12 colon

SMILES	growth (BT-549 breast)	growth (MDA-MB-435 melanoma)	growth (SW-620 colon)	growth (MCF7 breast)	growth (HCT-116 colon)	growth (HCC-2998 colon)	growth (KM12 colon)
NC(=O)N/N=C/c1ccc(Br)o1	104%	113%	114%	95.4%	105%	96.5%	108%
Cc1ccc(C(=O)Nc2ccc(Cl)cc2C(=O)NCc2ccccc2)cc1	103%	2.07% (active)	58.9%	53.9%	89.9%	86.9%	60.5%
CCCCCCCCCCSc1ncnc2nc[nH]c12	75.8%	76.6%	86.5%	75.9%	48.8%	78.1%	85.1%
Cc1nn(-c2ccccc2)c2c1oc(=O)c1cc(Cl)ccc12	91%	106%	106%	92.7%	95.2%	102%	93.8%
Cc1ccc(NC(=O)COC(=O)c2ccc(S(=O)(=O)N3CCCCCC3)cc2)cc1	141%	107%	107%	102%	103%	91.5%	97.7%
Clc1ccc2nc(Cl)c3ccccc3c2c1	89.6%	50.3%	78.3%	89.7%	19.4%	89.3%	55.7%
C[N+]1(CCC[N+]2(C)C[C@@H]3[C@H](C2)[C@@H]2C=C[C@H]3C2)CCOCC1 (some centres not stated)	103%	113%	106%	107%	105%	112%	108%
O=C(Nc1cccc2ccccc12)c1cc2c(cc1Br)OCO2	61%	111%	100%	79.9%	236%	97.3%	103%
Nc1nc(SCc2ccccc2Cl)c(-c2ccccc2)c(SCc2ccccc2Cl)n1	113%	88.8%	77.3%	78%	82.2%	99%	85.7%
Nc1ccc2c(c1)/C(=N/O)c1cc([N+](=O)[O-])ccc1-2	50.8%	50.9%	13.1%	81.8%	47.3%	103%	64.8%
COc1cc(-c2cc(C(=O)Nc3nc4ccccc4s3)nc3cc(-c4ccccc4)nn23)cc(OC)c1OC	59.6%	31%	55.7%	72.9%	57.8%	85.6%	45.3%
COc1ccc(-c2oc3cc(O)c(OC)c(O)c3c(=O)c2OC)cc1O	-4.89% (active)	-45.9% (active)	19.2%	19%	2.2% (active)	90.1%	2.13% (active)
c1ccc2cc(C[n+]3ccn(CCCCCCCn4cc[n+](Cc5ccc6ccccc6c5)c4)c3)ccc2c1	16.7%	32.7%	74.2%	35.1%	32.7%	49.3%	28.7%
C=CCCCCCCCCC(=O)[O][Sn]([CH2]CCC)([CH2]CCC)[CH2]CCC	-99.2% (active)	-86% (active)	-81.7% (active)	-66.4% (active)	-95.8% (active)	-97.9% (active)	-92.6% (active)
CCCCCCCC/C=C/CCCCCCCC1=NC(C)(C)CN1CCO	78.1%	-31.9% (active)	-66.3% (active)	-55.5% (active)	-68% (active)	-86.6% (active)	-68.5% (active)
COc1cccc(CCC2C(=O)CCCC2=O)c1	109%	119%	112%	108%	114%	115%	106%
COc1ccc(C2=NNC(c3cc(Cc4ccc(O)c(C5CC(c6ccc(OC)cc6)=NN5)c4)ccc3O)C2)cc1 (configuration not stated)	58.1%	12.1%	30.3%	26.1%	28.3%	55.5%	55.4%
Fc1ccc(-c2nnc(-c3c(-c4ccc(F)cc4)nc4ncccn34)o2)cc1	99.9%	97%	108%	92.4%	94.5%	111%	103%

SMILES	growth (BT-549 breast)	growth (MDA-MB-435 melanoma)	growth (SW-620 colon)	growth (MCF7 breast)	growth (HCT-116 colon)	growth (HCC-2998 colon)	growth (KM12 colon)
COc1cc2c(cc1OCCCCCn1c(-c3ccc(OCc4ccccc4)cc3)nc3cc(N4CCOCC4)ccc31)N=C[C@@H]1CCCN1C2=O	1.75% (active)	-9.74% (active)	0% (active)	-3.99% (active)	2.97% (active)	4.97% (active)	-26.7% (active)
COc1ccc(-n2nnc(C(=O)O)c2-c2cc(OC)c(OC)c(OC)c2)cc1	101%	121%	104%	102%	100%	99.1%	105%
O[C@@H]1Cc2ccc3ccccc3c2N[C@H](c2ccoc2)C1	106%	107%	112%	94.5%	105%	113%	106%
Cc1ccc(C(O)C2=CC(=O)c3ccccc3C2=O)cc1 (configuration not stated)	63.1%	102%	95%	87.1%	91.7%	101%	96%
O=C(/C=C/c1ccccc1Cl)c1ccc(O)cc1	55.8%	25.1%	40.9%	15%	13.3%	113%	6.77% (active)
COc1cc2c(c(OC)c1OC)-c1ccc(NN(C(=O)c3ccccc3)C(=O)c3ccccc3)c(=O)cc1[C@@H](NC(C)=O)CC2 (tested in a mixture with another compound)	37.3%	-68.8% (active)	17.1%	24%	12.1%	6.05% (active)	9.8% (active)
COc1cccc(C2C(C#N)=C(N)Oc3cc(OC)ccc32)c1 (configuration not stated)	15.8%	-47.7% (active)	26%	17.1%	7.04% (active)	0.0782% (active)	4.36% (active)
C[N+]1(CCc2ccccc2)CCC(CCC2CC[N+](C)(CCc3ccccc3)CC2)CC1 (configuration not stated)	106%	104%	98.8%	98.6%	95.1%	101%	111%
COc1ccc(COC(C)=O)cc1	99.7%	111%	98.8%	102%	107%	114%	104%
C/C(=C\CCc1ccsc1)CC/C=C(\C)CCCN1CCC(CO)CC1	36.2%	13%	-29.8% (active)	16%	-2.6% (active)	-14.9% (active)	5.04% (active)
CC1SC(c2c(Cl)cccc2Cl)N(NC(=O)c2[nH]c3ccc(F)cc3c2-c2ccccc2)C1=O (configuration not stated)	75.7%	61.9%	17%	42.3%	-43.8% (active)	11.2%	46.4%
CCC1=C(c2ccc(OC)cc2)C(C)(C)Oc2c1ccc(O)c2CN1CCCC1	40.9%	2.88% (active)	3.45% (active)	-73.1% (active)	-21.4% (active)	-89.7% (active)	-9.53% (active)
Cc1cc(Cl)ccc1Nc1nc(C(F)(F)F)ccc1C(=O)NCC(=O)N/N=C/c1c(Cl)cccc1Cl	85.5%	79.6%	80.3%	56.2%	57.7%	92.9%	50.4%
O=[N+]([O-])c1cnc(Sc2ccncn2)c([N+](=O)[O-])c1	111%	91.1%	26.4%	56.1%	-59% (active)	102%	107%
CC[N+](C)(CC)CCCC(C)Nc1ccnc2cc(Cl)ccc12 (configuration not stated)	117%	108%	106%	96.4%	110%	119%	102%
N=C(N)/N=C(\CCc1nc2ccccc2[nH]1)c1nc2ccccc2[nH]1	104%	109%	104%	86.3%	102%	100%	103%
O=C1OC(c2ccc(-c3ccccc3)cc2)=C/C1=C/c1cccs1	92%	99%	105%	41.6%	93.3%	112%	88.1%
O=C1C2C3C=CC(O3)C2C(=O)N1Nc1ccccc1 (configuration not stated)	108%	96.9%	108%	98.9%	106%	102%	115%

— PubChem BioAssay (NCI)
